Results filed as inconclusive are left out. Values without a mark were called inactive. Active and inactive are the calls of the source. Calls follow the shape of the dose curve; as a rule, active = well fitted inhibition curve with a large enough effect; inconclusive = small, poorly fitted or top-dose-only effect; inactive = no such curve, though single readings can be large or run the other way.
Target: Cytochrome P450 3A4 (Homo sapiens) (UniProt P08684)
Assay: qHTS Assay for Inhibitors and Substrates of Cytochrome P450 3A4 (AID 884); also: nearly all actives have a fitted effect of over 50% in size
Conditions: recombinant CYP3A4, Luciferin-PPXE luminescence; series mostly up to 57.1 µM; activity change, negative = inhibition: at the top concentration
Method in brief: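 20 nM human CYP3A4 with 25 uM Luciferin-PPXE (at KM) in 200 mM KPO4, preincubated 10 min with compound; NADPH regeneration started a 60 min RT reaction. Luciferin detected by luminescence, normalized to 57 uM ketoconazole as full inhibition.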
% is scaled to controls: 0 for no effect and ±100 for the full control effect; potency is read from the fitted curve at half-maximal effect.

Cytochrome P450 3A4 (Homo sapiens), sequence (P08684 whole entry, looked up): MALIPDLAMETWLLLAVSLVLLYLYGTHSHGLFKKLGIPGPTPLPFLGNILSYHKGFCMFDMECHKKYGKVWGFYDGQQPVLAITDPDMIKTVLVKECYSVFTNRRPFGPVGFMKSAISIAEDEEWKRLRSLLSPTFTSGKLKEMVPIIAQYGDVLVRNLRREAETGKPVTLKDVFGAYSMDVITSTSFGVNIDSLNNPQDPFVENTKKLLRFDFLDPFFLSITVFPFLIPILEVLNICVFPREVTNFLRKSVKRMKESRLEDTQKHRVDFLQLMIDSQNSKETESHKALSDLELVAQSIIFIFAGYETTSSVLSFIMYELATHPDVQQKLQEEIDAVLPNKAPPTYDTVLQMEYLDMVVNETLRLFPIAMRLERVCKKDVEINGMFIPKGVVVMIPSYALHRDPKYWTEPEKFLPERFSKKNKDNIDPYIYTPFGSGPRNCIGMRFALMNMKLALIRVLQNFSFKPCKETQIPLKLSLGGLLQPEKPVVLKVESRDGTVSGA

First: CC(=O)N1[C@H](Cc2ccccc2)C=C[C@]1(C)C(=O)O
Second: CNC(=O)[C@@]1(C)C=C[C@@H](Cc2ccccc2)N1C(C)=O
The “activity change, negative = inhibition” value of the first is higher: -21.2% for the first, -72.6% for the second.

First: CC(=O)N1CC=CC1(CC(C)C)C(=O)O (stereo not given)
Second: CNC(=O)C1(CC(C)C)C=CCN1C(C)=O (stereo not given)
The “activity change, negative = inhibition” value of the first is higher: -5.43% for the first, -21.5% for the second.

First: COC(=O)N1CC=CC1(C)C(=O)NCC1CC1 (stereo not given)
Second: CNC(=O)C1(C)C=CCN1C(=O)OC (stereo not given)
The “activity change, negative = inhibition” value of the first is lower: -26.7% for the first, -12.1% for the second.

Going from COC(=O)N1CC=CC1(C)C(=O)O (stereo not given) to COCCNC(=O)C1(C)C=CCN1C(C)=O (stereo not given), the “activity change, negative = inhibition” value falls from -22.8% to -27%.

First: CC(=O)N1[C@H](Cc2ccccc2)C=C[C@]1(C)C(=O)NCc1ccccn1
Second: CC1(C(=O)NCc2ccccn2)C=CCN1C(=O)c1ccccc1 (stereo not given)
The “activity change, negative = inhibition” value of the first is lower: -55.7% for the first, -16.5% for the second.

First: CC(Cc1ccccc1)C(=O)N1CCN(C)CC1 (stereo not given)
Second: CC(Cc1ccccc1)C(=O)N(C)Cc1ccccc1 (stereo not given)
The “activity change, negative = inhibition” value of the first is lower: -20% for the first, -15.9% for the second.

Going from CN1[C@H](Cc2ccccc2)C=C[C@]1(C)C(=O)NCC1CC1 to COC(=O)[C@@]1(Cc2ccccc2)C=C[C@@H](C)N1C(C)=O, the “activity change, negative = inhibition” value rises from -56.2% to -26.3%.

Compared with CC(=O)N1C2(C=CC1(C)C(=O)NCc1ccc(C)o1)CCCCC2 (stereo not given), CNC(=O)[C@@]1(Cc2ccccc2)C=C[C@@H](C)N1C(C)=O is higher in “activity change, negative = inhibition” value: -70.9% for the first, -29.4% for the second.

First: CC(C)CC1(C(=O)O)C=CCN1C(=O)c1ccccc1 (stereo not given)
Second: CNC(=O)C1(CC(C)C)C=CCN1C(=O)c1ccccc1 (stereo not given)
The “activity change, negative = inhibition” value of the first is higher: -21% for the first, -28.4% for the second.

First: CCCn1c(C)nc2c(NCCO)nc(C)nc21
Second: Cc1nc(NCCO)c2nc(-c3ccccc3)n(CCN(C)C)c2n1
The “activity change, negative = inhibition” value of the first is lower: -23.3% for the first, 7.6% for the second.

Compared with COC(=O)N1[C@H](C)C=C[C@]1(Cc1ccccc1)C(=O)OC, COCCNC(=O)[C@@]1(Cc2ccccc2)C=C[C@@H](C)N1C(=O)OC is lower in “activity change, negative = inhibition” value: -10.5% for the first, -18.1% for the second.

Compared with COC(=O)[C@@]1(Cc2ccccc2)C=C[C@@H](C)N1C(=O)c1ccccc1, C[C@@H]1C=C[C@](Cc2ccccc2)(C(=O)O)N1C(=O)c1ccccc1 is higher in “activity change, negative = inhibition” value: 8.65% for the first, 18.2% for the second.

First: COC(=O)c1ccc(C(NC(=O)OCc2ccccc2)/C(=C/[C@@H](C)C(=O)NCc2cc(C)n(C)n2)c2cccnc2)cc1 (stereo not given in full)
Second: COC(=O)CCCCCN1C(=O)NC(c2ccc(-c3ccccc3)cc2)C(C(=O)OCc2ccccc2)=C1C (stereo not given)
The “activity change, negative = inhibition” value of the first is lower: -25.3% for the first, -16.5% for the second.

First: COC(=O)C1(C)C=CCN1C(=O)c1ccccc1 (stereo not given)
Second: COC(=O)CNC(=O)[C@@]1(Cc2ccccc2)C=C[C@@H](C)N1C(=O)c1ccccc1
The “activity change, negative = inhibition” value of the first is higher: -15.9% for the first, -29.3% for the second.

With CCCCCCN(C(=O)CCCCCN1C(=O)NC(c2ccc(-c3ccccc3)cc2)C(C(=O)OCc2ccccc2)=C1C)C(C(=O)NCCCC)c1ccc(-c2ccccc2)cc1 (stereo not given) the “activity change, negative = inhibition” value was -18.3%.

CCCCCCN(C(=O)CCCCCN1C(=O)NC(c2ccc(-c3ccccc3)cc2)C(C(=O)OCc2ccccc2)=C1C)C(C(=O)NCCCC)c1ccc(OCC(=O)OC)cc1 (stereo not given) was tested, and the Potency was 10 µM (active).
In the case of CC(=O)N1C2(C=CC1(C)C(=O)NCCN1CCOCC1)CCCCC2 (stereo not given), the Potency was 10 µM (active).
With CC(C)CC1(C(=O)NCCc2c[nH]c3ccccc23)C=CCN1C(=O)c1ccccc1 (stereo not given) the Potency was 3.16 µM (active).
For CC(Cc1ccccc1)C(=O)NCc1ccncc1 (stereo not given), the Potency was 2.51 µM (active).
With CC(=O)N1[C@H](C)C=C[C@]1(Cc1ccccc1)C(=O)NCCN1CCOCC1 the Potency was 12.6 µM (active).
CNC(=O)[C@]1(C)C[C@H]1[C@H](NC(=O)[C@]1(C)C[C@H]1[C@H](NC(=O)OCc1ccccc1)c1ccccc1)c1ccccc1 was tested, and the Potency was 15.8 µM (active).
For COC(=O)N1CC=CC1(C)C(=O)NCc1cc(F)cc(C(F)(F)F)c1 (stereo not given), the Potency was 15.8 µM (active).
In the case of CC(C)NC(=O)[C@@H]1C[C@H]1[C@@H](NC(=O)OCc1ccccc1)c1ccccc1, the Potency was 3.98 µM (active).
With CN(C)C(=O)[C@@H]1C[C@H]1[C@@H](NC(=O)OCc1ccccc1)c1ccccc1 the Potency was 10 µM (active).
For COC(=O)c1ccc(C(NC(=O)OCc2ccccc2)/C(C)=C/[C@@H](C)C(=O)N(C)Cc2cccnc2)cc1 (stereo not given in full), the Potency was 0.794 µM (active).
In the case of CC1(C(=O)NCc2cc(F)cc(C(F)(F)F)c2)C=CC2(CCCCC2)N1C(=O)c1ccccc1 (stereo not given), the Potency was 6.31 µM (active).

From PubChem BioAssay (NCATS)
